± gives the standard deviation of the averaged measurements.
Experiments:
Assay in all cases: promoter activity interaction Z-score (Lux/OD deviation from empty-vector control); higher = stronger promoter induction by the compound
[1] = tested on: E. coli BW25113 ompFp lux reporter
Method in brief: (§1)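 E. coli BW25113 (wild type or marA, soxS or rob deletion) carrying low-copy luxCDABE promoter reporters grew in 40 µl LB Lennox in 384-well plates at 37°C. Each compound was tested at four 1:2 dilutions in biological duplicates. OD600 and luminescence were read every 30 min for 12 h. Areas were taken over 0–8 h (wild type) or 1–9 h (mutants), and wells below 10% of median growth area were removed. The score is the Z-transformed residual of growth-normalised luminescence fitted against the empty-vector control.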

[2] = tested on: E. coli BW25113 robp lux reporter
Method in brief: as §1

[3] = tested on: E. coli BW25113 soxSp lux reporter
Method in brief: as §1

[4] = tested on: E. coli BW25113 tolCp lux reporter
Method in brief: as §1

[5] = 0.079 µg/ml, genetic background: wild type
[6] = 0.079 µg/ml, genetic background: ΔmarA
[7] = 0.079 µg/ml, genetic background: Δrob
[8] = 0.079 µg/ml, genetic background: ΔsoxS
[9] = 0.16 µg/ml, genetic background: wild type
[10] = 0.16 µg/ml, genetic background: ΔmarA
[11] = 0.16 µg/ml, genetic background: Δrob
[12] = 0.16 µg/ml, genetic background: ΔsoxS
[13] = 0.02 µg/ml, genetic background: wild type
[14] = 0.02 µg/ml, genetic background: ΔmarA
[15] = 0.02 µg/ml, genetic background: Δrob
[16] = 0.02 µg/ml, genetic background: ΔsoxS
[17] = 0.04 µg/ml, genetic background: wild type
[18] = 0.04 µg/ml, genetic background: ΔmarA
[19] = 0.04 µg/ml, genetic background: Δrob
[20] = 0.04 µg/ml, genetic background: ΔsoxS

C[C@@H](O)[C@H]1C(=O)N2C(C(=O)O)=C(SCCNC=N)C[C@H]12 [Imipenem]
promoter activity interaction Z-score [1, 5]: 0.372 ± 0.28 | promoter activity interaction Z-score [1, 6]: 0.257 ± 0.3 | promoter activity interaction Z-score [1, 7]: 0.789 ± 0.66 | promoter activity interaction Z-score [1, 8]: 0.142 ± 0.038 | promoter activity interaction Z-score [1, 9]: 0.851 ± 0.33 | promoter activity interaction Z-score [1, 10]: 1.19 ± 0.16 | promoter activity interaction Z-score [1, 11]: 1.34 ± 0.058 | promoter activity interaction Z-score [1, 12]: 1.39 ± 0.5 | promoter activity interaction Z-score [2, 13]: 0.863 ± 0.1 | promoter activity interaction Z-score [2, 14]: 1.42 ± 0.61 | promoter activity interaction Z-score [2, 15]: 1.13 ± 0.1 | promoter activity interaction Z-score [2, 16]: 0.38 ± 1.6 | promoter activity interaction Z-score [2, 17]: 1.42 ± 0.9 | promoter activity interaction Z-score [2, 18]: 0.964 ± 0.54 | promoter activity interaction Z-score [2, 19]: 0.862 ± 0.23 | promoter activity interaction Z-score [2, 20]: -0.648 ± 0.39 | promoter activity interaction Z-score [2, 5]: 0.399 ± 0.46 | promoter activity interaction Z-score [2, 6]: -0.467 ± 0.12 | promoter activity interaction Z-score [2, 7]: -0.0634 ± 0.12 | promoter activity interaction Z-score [2, 8]: 0.149 ± 0.0074 | promoter activity interaction Z-score [2, 9]: 0.582 ± 0.12 | promoter activity interaction Z-score [2, 10]: -0.0297 ± 0.2 | promoter activity interaction Z-score [2, 11]: 0.845 ± 0.3 | promoter activity interaction Z-score [2, 12]: 0.155 ± 0.23 | promoter activity interaction Z-score [3, 13]: 0.0906 ± 0.0094 | promoter activity interaction Z-score [3, 14]: -0.0591 ± 0.084 | promoter activity interaction Z-score [3, 15]: 0.0225 ± 0.12 | promoter activity interaction Z-score [3, 16]: -0.179 ± 0.12 | promoter activity interaction Z-score [3, 17]: 0.124 ± 0.076 | promoter activity interaction Z-score [3, 18]: 0.161 ± 0.03 | promoter activity interaction Z-score [3, 19]: 0.187 ± 0.23 | promoter activity interaction Z-score [3, 20]: -0.163 ± 0.26 | promoter activity interaction Z-score [3, 5]: 0.146 ± 0.15 | promoter activity interaction Z-score [3, 6]: -0.0799 ± 0.11 | promoter activity interaction Z-score [3, 7]: -0.00226 ± 0.029 | promoter activity interaction Z-score [3, 8]: 0.121 ± 0.18 | promoter activity interaction Z-score [3, 9]: 0.0824 ± 0.27 | promoter activity interaction Z-score [3, 10]: -0.0185 ± 0.033 | promoter activity interaction Z-score [3, 11]: -0.0171 ± 0.17 | promoter activity interaction Z-score [3, 12]: 0.177 ± 0.52 | promoter activity interaction Z-score [4, 13]: 0.541 ± 0.2 | promoter activity interaction Z-score [4, 14]: 0.817 ± 0.21 | promoter activity interaction Z-score [4, 15]: -0.144 ± 0.41 | promoter activity interaction Z-score [4, 16]: -0.241 ± 0.51 | promoter activity interaction Z-score [4, 17]: 0.146 ± 1.3 | promoter activity interaction Z-score [4, 18]: 0.917 ± 0.58 | promoter activity interaction Z-score [4, 19]: 1.47 ± 0.4 | promoter activity interaction Z-score [4, 20]: -1.38 ± 0.5 | promoter activity interaction Z-score [4, 5]: 0.00539 ± 0.13 | promoter activity interaction Z-score [4, 6]: -0.369 ± 0.35 | promoter activity interaction Z-score [4, 7]: 0.295 ± 0.094 | promoter activity interaction Z-score [4, 8]: -0.148 ± 0.41 | promoter activity interaction Z-score [4, 9]: -0.803 ± 0.044 | promoter activity interaction Z-score [4, 10]: 0.117 ± 0.52 | promoter activity interaction Z-score [4, 11]: 0.323 ± 0.18 | promoter activity interaction Z-score [4, 12]: 0.105 ± 0.88

— the supplement of paper PMC12282887
